The record followed here is PubChem BioAssay.

The subject of assay [1] is Wnt5a (protein binding on small-molecule microarray). The assay is described as follows: small molecules binding Wnt5a protein – biophysical, small-molecule microarray, 635/667 nm fluorescence, primary screen (AID 1142).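 Also: fluorescence read at 667 nm with signal to noise per printed feature.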 The following applies: 635 nm fluorescence, higher = more signal.
Assay [2] can be described thus: ATP-based viability of Huh7 replicon cells – cell-based, CellTiter-Glo luminescence, basal, 48 h, cytotoxicity control for HCV replication inhibitor project, primary screen (AID 1143).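 Also: Huh7 hepatoma cells carrying a hepatitis C replication reporter with no stimulus; test concentration not given here.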 As to conditions: higher = more signal, called active from +8 up or from −8 down. A general note: In antiviral work, replicon cells carry a viral genome segment that copies itself.
A short description of assay [3]: Pseudomonas biofilm growth suppression – PAO1 strain, BacTiter-Glo luminescence, LB-PBS, primary screen (AID 1144). As to conditions: P. aeruginosa PAO1 biofilm, 12 h, higher = more signal.
The nature of assay [4]: basal CRE-LacZ reporter activity in PC12 – cell-based, unstimulated, primary screen (AID 1145). As to conditions: no forskolin, luminescence, 4.5 h, higher = more signal, called active from +8 up or from −8 down.
Assay [5] is described as follows: forskolin-driven CRE-LacZ activity in PC12 – cell-based, CRE-LacZ reporter, forskolin-stimulated, primary screen (AID 1146).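 Also: PC12 cells with 6xCRE LacZ reporter stimulated by forskolin 10 µM; beta-galactosidase reporter signal reflecting CREB driven transcription.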 As to conditions: luminescence, 4.5 h, higher = more signal, called active from +8 up or from −8 down.
Assay [6] addresses Streptavidin (Streptomyces avidinii) (UniProt P22629). The assay is described as follows: compounds binding control protein streptavidin – biophysical, small-molecule microarray, 635/667 nm fluorescence, artefact control for SMM compound annotation, primary screen (AID 1147).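 Also: signal reflects streptavidin binding to arrayed compounds as a control protein.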 As to conditions: higher = more signal.
Assay [7] in a line: probe aInhba binding on compound microarray – biochemical, small-molecule microarray, 635/667 nm fluorescence, primary screen (AID 1148).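 Also: score merges 667nm spot fluorescence with signal-to-noise for antibody binding to printed compounds.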 As to conditions: higher = more signal.
Assay [8] deals with Torsin-1A (Homo sapiens) (UniProt O14656). The assay is described as follows: TOR1A wild-type binding on microarray – cell lysate, small-molecule microarray, lysate, 635/667 nm, primary screen (AID 1149). The following applies: COS7 hTOR1A-WT lysate, 635 nm fluorescence, higher = more signal.
Assay [9] shares this target. The assay is described as follows: torsin A mutant lysate binding on microarrays – cell lysate, small-molecule microarray, COS7 lysate, 635/667 nm fluorescence, primary screen (AID 1150).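 Also: score pools 667 nm emission and signal to noise measuring lysate protein binding.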 The following applies: COS7 hTOR1A mutant lysate, 635 nm fluorescence, higher = more signal.
The subject of assay [10] is Sonic hedgehog protein (Shh). The assay is described as follows: Sonic hedgehog microarray binding compounds – biochemical, small-molecule microarray, 635/667 nm fluorescence, primary screen (AID 1151).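 Also: Shh protein binding to compounds spotted on small-molecule microarray slides; score combines spot fluorescence intensity with signal-to-noise across triplicate slides.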 As to conditions: 635 nm fluorescence, higher = more signal.

The source made the active and inactive calls. Unless noted, no rule for the calls is given here.

Streptavidin (Streptomyces avidinii), sequence (P22629 whole entry, looked up): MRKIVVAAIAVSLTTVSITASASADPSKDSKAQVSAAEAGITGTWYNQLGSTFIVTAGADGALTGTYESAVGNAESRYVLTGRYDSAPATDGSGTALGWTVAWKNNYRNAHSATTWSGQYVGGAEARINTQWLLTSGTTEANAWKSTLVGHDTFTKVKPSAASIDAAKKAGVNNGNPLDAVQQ
Torsin-1A (Homo sapiens), sequence (O14656 whole entry, looked up): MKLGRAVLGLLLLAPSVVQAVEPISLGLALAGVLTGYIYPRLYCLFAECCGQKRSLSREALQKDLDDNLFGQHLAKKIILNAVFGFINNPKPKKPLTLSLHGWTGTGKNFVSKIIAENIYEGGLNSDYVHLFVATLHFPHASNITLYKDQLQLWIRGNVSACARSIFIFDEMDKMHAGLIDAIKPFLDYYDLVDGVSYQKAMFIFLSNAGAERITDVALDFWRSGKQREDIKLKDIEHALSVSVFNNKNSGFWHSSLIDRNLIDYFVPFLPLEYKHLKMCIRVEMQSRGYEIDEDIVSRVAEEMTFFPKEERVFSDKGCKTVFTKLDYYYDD

For the compound `O=C(NN=C1C[C@@H](O)[C@@H](O)[C@@H]2[C@@H]3C(=O)N(C[C@@H]4CCCO4)C(=O)[C@@H]3CC[C@H]12)OCc1ccccc1`, the composite z-score was -0.222 in assay [1]; 0.281 in assay [6]; -0.341 in assay [7]; 0.146 in assay [8]; 0.219 in [9]; -0.824 in assay [10]. Besides, the z-score is 0.348 (inactive) in [2], 0.458 (inactive) in assay [3], -0.834 (inactive) in assay [4] and -0.105 (inactive) in assay [5].
Regarding `CC(C)=CCCC(C)=CCON=C1C[C@@H](O)[C@@H](O)[C@@H]2[C@@H]3C(=O)N(c4cccc(Oc5ccccc5)c4)C(=O)[C@@H]3CC[C@@H]12`, the composite z-score in assay [1] is -0.102; in [6], 0.217; in assay [7], -0.128; in assay [8] it was -0.38; in [9] it was 0.0864; in assay [10], 0.402. In addition, the z-score was -4.07 (inactive) in assay [2], -0.375 (inactive) in [3], 2.51 (inactive) in assay [4] and 0.557 (inactive) in assay [5].
On to `O=C1[C@H]2[C@H]3[C@H](O)[C@H](O)CC(=NO[C@@H]4O[C@H](CO)[C@@H](O)[C@H](O)[C@H]4O)[C@H]3CC[C@H]2C(=O)N1c1cccc(Oc2ccccc2)c1`, for which the composite z-score in assay [1] is 0.162; in [6], 0.528; in assay [7] it was -0.0846; in assay [8], 0.625; in assay [9] it was 0.367; in [10], 1.09. Further, the z-score in assay [2] is -0.31 (inactive); in assay [3] it was 0.257 (inactive); in [4] it was -0.838 (inactive); in [5], -0.462 (inactive).
